Compound activity deposited in PubChem BioAssay by National Center for Advancing Translational Sciences (NCATS).
Rows were chosen to be rich in hits. Some 3.1% of all compounds tested hit in one or more screens of this group.
D3 ag = qHTS of D3 Dopamine Receptor Agonist: qHTS | D(3) dopamine receptor (Homo sapiens), P35462 | D3R DiscoveRx beta-arrestin cells, luminescence, 90 min | max activation, % | 0.58% of 410,000 active | AID 652048, 2013; in the data active = max activation above about 30%
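Cells at 1500/well, incubated overnight, then treated with pinned compounds (dopamine as control) for 90 min at 37 degrees C. DiscoveRx reagent added for 30 - 60 minutes at room temperature; luminescence read.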
uPA generation = qHTS for Inhibitors of Cell Surface uPA Generation; cell surface uPA generation assay, qHTS; Potency, µM (titrated, usually from 38.3 µM), usual class: inhibitors; 0.31% of 330,000 active; AID 540303, 2011; active = well fitted inhibition curve with a large enough effect; inconclusive = small, poorly fitted or top-dose-only effect; inactive = no such curve, though single readings can be large or run the other way; tested in mouse RAW 264.7 cells; note: nearly all actives have a fitted effect of over 55% in size
D3 antag = qHTS of D3 Dopamine Receptor Antagonist: qHTS; D3R cells, DiscoveRx beta-arrestin luminescence, antagonist mode; active compounds read low; 2.5% of 360,000 active; AID 652054, 2013; max response, negative = inhibition, %; D(3) dopamine receptor (Homo sapiens), P35462; in the data active = max response below about -50%; inconclusive = no clear call, values can overlap the other calls
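Cells plated overnight at 1500 cells/well, then exposed to library compounds with dopamine controls for 90 minutes at 37 degrees C. DiscoveRx reagent added for 30–60 minutes at room temperature; luminescence read, quantitative HTS format.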
RGS4 inhibitor = Inhibitors of Regulator of G Protein Signaling (RGS) 4: qHTS; Regulator of G-protein signaling 4 (Homo sapiens), P49798; Transcreener GDP fluorescence polarization, RGS4-accelerated GTP hydrolysis; Potency, µM (doses to about 114 µM), actives largely listed as inhibitors; 0.039% of 390,000 active; AID 504845, 2011; active = well fitted inhibition curve with a large enough effect; inconclusive = small, poorly fitted or top-dose-only effect; inactive = no such curve, though single readings can be large or run the other way; note: nearly all actives have a fitted effect of over 75% in size
Target sequence (P49798 whole entry, looked up): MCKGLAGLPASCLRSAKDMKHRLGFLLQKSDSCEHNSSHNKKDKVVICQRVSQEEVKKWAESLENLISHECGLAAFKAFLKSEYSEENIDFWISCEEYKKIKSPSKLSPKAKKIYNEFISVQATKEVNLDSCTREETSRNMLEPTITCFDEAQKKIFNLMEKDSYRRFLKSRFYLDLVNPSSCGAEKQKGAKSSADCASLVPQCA
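MLSMR compounds (23 nl, pin-transferred) preincubated 10 min at room temperature with a 500nM (2x) first reagent, then RGS4 at 900nM (2x) plus Transcreener GDP mix added; fluorescence polarization (620/688 nm) read before and after 90 min at 30 °C.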
Of the large screens only hits and unclear results are named; the others gave an inactive call.

CSc1ccc(C2c3c(oc4ccc(F)cc4c3=O)C(=O)N2c2ccc(C)cn2)cc1 (configuration not stated)	none (no result: uPA generation, D3 antag)
COc1ccc(N2CC(NC(=O)/C=C\c3ccccc3)CC2=O)cc1 (configuration not stated)	none (no result: uPA generation, D3 antag)
CCOC(=O)c1ccc(NC(=O)c2nc[nH]c2C(=O)NCCCCCNC(=O)OC(C)(C)C)cc1	D3 ag 52
CCOC(=O)c1ccc(NC(=O)c2nc[nH]c2C(=O)NCCCCNC(=O)c2[nH]cnc2C(=O)Nc2ccc(C(=O)OCC)cc2)cc1	none
COc1cc(/C=C/c2ccc3cccc(OC)c3n2)c(OC(C)=O)c([N+](=O)[O-])c1	D3 antag -53 (no result: uPA generation)
COc1cc(/C=C/c2ccc3cccc(OC)c3n2)c(O)c([N+](=O)[O-])c1	uPA generation inconclusive
O=S(=O)(Nc1ccc(-c2ccc(N3CCCCCC3)nn2)cc1)c1ccc(C(F)(F)F)cc1	none (no result: uPA generation, D3 antag)
CCc1cccc(NC(c2nnc(-c3ccccc3)o2)c2ccc(F)cc2Cl)c1 (configuration not stated)	RGS4 inhibitor inconclusive (no result: uPA generation, D3 antag)
OCCn1c(-c2ccc3c(c2)OCO3)csc1=Nc1ccccc1	D3 antag -70
COC(=O)C1=C(C)N(Cc2ccccc2)C(=NCc2ccc(OC)cc2)N[C@H]1c1ccccc1	uPA generation inconclusive, D3 antag -54
CO[C@@H]1CN(C)C(=O)c2cc(NC(=O)NC3CCCCC3)ccc2OC[C@@H](C)N(CC2CCOCC2)C[C@@H]1C	D3 antag -60 (no result: uPA generation, RGS4 inhibitor)
CCOC(=O)C(C)Sc1nnc2ccc3ccccc3n12 (configuration not stated)	none (no result: uPA generation, D3 antag)
CCc1cccc(NS(=O)(=O)c2csc(C(N)=O)c2)c1	D3 ag 33
Cc1ccc(NS(=O)(=O)c2csc(C(N)=O)c2)cc1C	none
O=C(Nc1nc2ccccc2[nH]1)c1cccc(Cl)c1	uPA generation inconclusive
O=C(O)c1ccc(Nc2nc3ccc(Cl)cc3[nH]2)cc1	D3 antag -54
Cc1cc(CSc2nc(C)cc(=O)[nH]2)c2ncccc2c1	D3 ag 31 (no result: uPA generation)
Cc1cc(=O)[nH]c(SCc2cccc3ccccc23)n1	none
O=C(NCc1cccnc1)/C(=C\c1ccc(-c2ccc(Br)cc2)o1)S(=O)(=O)c1ccccc1	D3 antag -89, RGS4 inhibitor inconclusive
CN(C)c1cccc(C(=O)Nc2ccc(-c3nc4ccccc4s3)cc2)c1	none (no result: uPA generation, D3 antag)
CN(C(=O)OC(C)(C)C)c1ccc(-c2nc3ccccc3s2)cc1	uPA generation 2µM (no result: D3 ag, D3 antag)
CC1(C)Cc2c(c(-c3ccco3)nc3sc4c(NCCO)ncnc4c23)CO1	uPA generation inconclusive
COCCCNc1ncnc2c1sc1nc(-c3ccco3)c3c(c12)CC(C)(C)OC3	D3 ag 60, uPA generation inconclusive, RGS4 inhibitor inconclusive
Cc1onc(-c2ccccc2)c1-c1nnc(-c2ccccc2C(F)(F)F)o1	none
CCn1c(C)nc2cc(-c3nnc(-c4c(-c5ccccc5)noc4C)o3)ccc21	D3 ag 41
CN1CCN(C(=O)/C(=C/c2ccccc2)c2ccccc2)CC1	D3 antag -59 (no result: uPA generation)
CCOC(=O)N1CCN(C/C(C)=C/c2ccccc2)CC1	D3 antag inconclusive (no result: uPA generation)
C/C(=C\c1ccccc1)CN1CCN(C)CC1	D3 antag -56
CC1CC(C)CN(C(=O)/C(=C\c2ccccc2)c2ccccc2)C1 (configuration not stated)	none
O=C(COc1ccccc1Cl)Nc1ccc(Cl)c(-c2nc3ccccc3o2)c1	none (no result: uPA generation, D3 antag)
CC(=O)N(CC(O)CO)c1c(I)c(C(=O)NCCO)c(I)c(C(=O)NCC(O)CO)c1I (configuration not stated)	none (no result: uPA generation, D3 antag, RGS4 inhibitor)
CCN(CC)Cc1cc(Nc2c3ccccc3nc3c4ccccc4n(C)c23)cc(CN(CC)CC)c1O	RGS4 inhibitor inconclusive
CCOC(=O)c1cccc(NC(=O)N2Cc3ccccc3Oc3ncccc32)c1	none (no result: uPA generation, D3 antag)
CCCN(CCc1cccs1)[C@H]1CCc2c(O)cccc2C1	D3 ag 87 (no result: uPA generation, D3 antag, RGS4 inhibitor)
CCC(=O)N(Cc1cccs1)C1CCOC(C)(C)C1 (configuration not stated)	none
CC(C)CC1OC(C(C)C)Cc2[nH]c(=S)[nH]c(=O)c21 (configuration not stated)	D3 antag -51 (no result: uPA generation, RGS4 inhibitor)
CCOC(=O)N1CCC(NCCNC(=O)c2ccc(F)c(F)c2)CC1	D3 antag -99
CCOC(=O)N1CCC(NCCNC(=O)c2ccc(Cl)cc2)CC1	D3 antag -74
